Data taken from PubChem BioAssay AID540345 (The Scripps Research Institute Molecular Screening Center, 2011).
Unmarked numbers belong to inactive results. No rule for the calls is given here.

System: Phorbol Ester
Assay: selectivity profile over receptors, transporters, CYPs – biochemical, Ricerca HitProfilingScreen, CYP450, set 2, selectivity assay for GPR7 antagonist project, profiling panel (AID 540345)
Settings: Ricerca radioligand binding/CYP panel, at 10 µM, active compounds read high

`COc1ccc(Oc2c(Cl)cnn(C3c4ccccc4-c4ccccc43)c2=O)cc1` was tested. Which inhibition did it give?
Its inhibition is 0%.
